NPYLR7 agonist = mosquito NPYLR7 agonism; HEK293T NPYLR7/Galpha15, GCaMP6s calcium fluorescence; activation, % at 10 µM; 0.15% of 270,000 active; in the data active means activation above about 40%
hcGAS inh = human cGAS inhibition; 0.081% of 290,000 active; recombinant h-cGAS, ATP depletion, Kinase-Glo luminescence; Q8N884; AID 1259398; inhibition, % at 12.5 µM
Target sequence (Q8N884 whole entry, looked up): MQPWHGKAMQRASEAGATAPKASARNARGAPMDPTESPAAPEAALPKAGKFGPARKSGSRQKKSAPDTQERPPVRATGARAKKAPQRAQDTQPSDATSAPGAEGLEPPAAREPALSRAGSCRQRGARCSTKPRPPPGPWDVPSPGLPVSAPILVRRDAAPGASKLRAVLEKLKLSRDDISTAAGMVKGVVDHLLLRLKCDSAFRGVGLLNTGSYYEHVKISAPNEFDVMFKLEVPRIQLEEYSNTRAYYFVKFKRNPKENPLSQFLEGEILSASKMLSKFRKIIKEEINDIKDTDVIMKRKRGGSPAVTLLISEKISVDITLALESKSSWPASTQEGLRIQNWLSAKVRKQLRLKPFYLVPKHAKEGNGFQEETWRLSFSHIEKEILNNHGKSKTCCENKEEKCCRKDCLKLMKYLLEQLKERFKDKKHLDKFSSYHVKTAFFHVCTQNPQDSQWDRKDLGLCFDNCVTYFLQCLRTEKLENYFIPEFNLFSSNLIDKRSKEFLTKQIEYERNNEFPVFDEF
mcGAS lum = inhibitors of mouse cGAS. Q8C6L5. recombinant cGAS, Kinase-Glo ATP depletion luminescence. inhibition, % at 12.5 µM. 0.15% of 160,000 active. AID 1259399
Hits are given with their value; n = inactive; x = no result given; ! = not confirmed by another sample. Compounds with a hit are over-represented: about 0.24% of the library has one in this group of screens. Unless noted, no stated cut-off is given here; in the data, active means inhibition above about 40%; inactive means the rest.

SMILES | NPYLR7 agonist | hcGAS inh | mcGAS lum
CCOC(=O)c1cc(-c2ccc(C)c(C)c2)n(-c2ccc(C(=O)NC3CCCc4ccccc43)cc2)n1 (configuration not stated) | n | n | n
CC(=O)Oc1cc2oc(=O)c(Cl)c(C)c2cc1Cl | n | 72.2 | n
O=C(c1ccccc1)c1ccc2c(c1)N=C1CC(c3ccccc3)CC(=O)C1C(c1cccs1)N2 (configuration not stated) | n | n | n
CCCN(C(=O)COCc1ccccc1)C(CC)c1nc2ccccc2c(=O)n1-c1ccc(OCC)cc1 (configuration not stated) | n | n | n
Cc1cc(C)nc(SCc2cc(=O)c(OC(=O)c3ccccc3Cl)co2)n1 | n | n | n
O=C1C(=Cc2ccco2)Sc2ccccc21 | n | n | x
O=S(=O)(O)c1cc(N=C=S)ccc1/C=C/c1ccc(N=C=S)cc1S(=O)(=O)O | n | 86 | x
CCN(CC)c1ccc2cc(C(N)=O)c(=NCc3ccccc3)oc2c1 | n | n | x
CC(C)(C)C1CCc2sc(C(=O)N3CCNC(=O)C3)cc2C1 (configuration not stated) | n | n | 93.3
Cc1ccc(C2(O)CCN(Cc3ccc(Oc4ncccn4)cc3)CC2)nc1 | n | n | n
COc1ccc(N2CCN(c3cc(Cl)nc(SCc4cccc(C(=O)O)c4)n3)CC2)cc1 | n | n | n
Cn1c(=O)c2c(-c3cccc4ccccc34)c(NCc3ccccc3)oc2n(C)c1=O | n | n | n
C=CCN1C(=O)c2cccc3c(Cl)ccc(c23)C1=O | n | n | n
COc1ccc(C=NN2CCN(Cc3ccccc3Cl)CC2)c(OC)c1OC | n | n | n
COc1ccc2oc(=O)c(-c3nnc(Nc4cc(Cl)ccc4OC)s3)cc2c1 | 56 | n | n
CC(OC(=O)c1nc(-c2ccccc2)n(-c2ccccc2)n1)c1nc(N)nc(N(C)C)n1 (configuration not stated) | n | n | x
CC(=O)Nc1ccc2c3c(cccc13)C(=O)N(c1ccccc1)C2=O | n | n | n
Cn1c(C(C#N)=Cc2ccc([N+](=O)[O-])s2)nc2ccccc21 | n | n | x
CNC(=O)c1cnc(/C=C/c2csc(-c3ccsc3)n2)[nH]c1=O | 67 | n | x
CCOC(=O)c1ccc(N=c2oc3ccccc3cc2-c2nc3ccccc3[nH]2)cc1 | n | n | n
Cc1csc(N2C(=N)SC(c3ccccc3)C2=O)n1 (configuration not stated) | n | n | n
CCCc1nc(N2CCCN(C(=O)Nc3ccc(F)cc3F)CC2)c2c(C)nn(-c3ccccc3)c2n1 | x | n | n
O=C(O)CN1C(=O)/C(=C\c2ccc(O)c(O)c2)SC1=S | n | n | n
CC(C)(C)C1CCc2sc(C(=O)NN3C(=O)NC4(CCCCC4)C3=O)cc2C1 (configuration not stated) | n | n | x
O=C(c1ccc(F)c(F)c1F)N1CCC(Cc2ccc(-n3cccc3)cc2)CC1 | n | n | n
SMILES | NPYLR7 agonist | hcGAS inh | mcGAS lum
COc1cc(-c2nc3n(n2)C(c2ccc(O)cc2)C(C(N)=O)=C(C)N3)cc(OC)c1OC (configuration not stated) | 51.2 | n | x
O=C(CSc1nnc2ccccn12)Nc1ccc([N+](=O)[O-])cc1Cl | n | n | x
Cc1ccnc(SCc2cc(=O)c(OC(=O)COc3ccccc3C)co2)n1 | n | n | n
O=C(c1cccnc1Cl)N1CCOC(COCc2ccccc2F)C1 (configuration not stated) | 51.3 | n | n
CCCCCCCC(=O)N1CCCC1C(=O)Nc1nnc(-c2cccc(Cl)c2)s1 (configuration not stated) | n | n | n
CCN(CC)C1=CC2=CC(=C(C#N)C#N)CCC2CC1 (configuration not stated) | 614.6 | n | n
Cc1ccc2nc(Cn3cc(C(F)(F)F)cc(Cl)c3=O)cc(=O)n2c1 | n | n | x
C=CCN(Cc1nccn1Cc1ccc(Cl)c(Cl)c1)C(=O)C(C)C | n | n | n
CN1CCc2c(sc(NC(=O)Cc3ccccc3)c2-c2nc3ccccc3s2)C1 | 45.1 | n | n
COCC(=O)N1CCCC(C(=O)NC2CCCC[C@H]2NC(=O)c2ccccc2)C1 (some centres not stated) | x | n | n
O=c1nc2sc3[nH]c(=O)sc3cc-2s1 | 244.2 | n | 46.3
COc1cc(C)c2c(c1C=O)Oc1c(c(C)c(O)c3c1C(O)OC3=O)OC2=O (configuration not stated) | n | 69.8 | 40.6
COc1ccc(/C=C/c2ccc3ccccc3n2)c(OC)c1 | n | n | n
CNC(=O)CSc1cn(CC(=O)N2CCCCCC2)c2ccccc12 | n | n | n
COc1ccc(Cl)cc1NC(=O)/C(C#N)=C/c1coc2ccc(C)cc2c1=O | 50 | n | x
COc1cc(C=C(C#N)S(=O)(=O)c2cc(Br)ccc2Br)cc(OC)c1 | n | n | x
C=CCC(O)(CC=C)c1ccc(CN(CCOC)Cc2cccs2)o1 | n | n | n
